{"source": "the supplement of paper PMC6555819", "data": [{"tested_on": "VDR:RXRa (NR concentration 270 nM, RXRa partner concentration 90 nM)", "assay": "PBM binding z-score (relative to random genomic background probes); higher = stronger binding; sequences stand for … in GC…GCGATTGACAGCGTAGAATGAAGG", "description": "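Protein-binding microarray (Agilent 4x180K custom design, double-stranded 60-nt probes: 5' GC cap, 34-nt variable region, 24-nt constant primer region; full probe sequence given). Purified or IVT nuclear receptor:RXRα heterodimers (3:1 NR:RXRα, mostly 270:90 nM) or homodimers were incubated for 1 h in PBS with 2% milk and no ligand, then detected with Alexa488 antibodies. Fluorescence from o1-orientation probes (~5 replicates averaged) was converted to z-scores against 500 random hg19 background probes. Variable regions are seed direct-repeat (DR0–DR5) sites, all their single-nucleotide variants and half-site ablations.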", "values": [{"sequence": "ATCTCTAGGTAGAGTTCAGTGAAAGATCGATAGA", "PBM binding z-score": 2.38}, {"sequence": "CCTACTGGGCCCTTCAGAGGTCATTGATCATATG", "PBM binding z-score": 3.41}, {"sequence": "CGAACGATGGCATGAGTTGATAGCAAATGCCGAT", "PBM binding z-score": -0.111}, {"sequence": "TATATAGGGTCAAAGGCCAGAGTACGAATGTCGA", "PBM binding z-score": 4.75}, {"sequence": "CCTCGGAGGACAGAAGTTCAGAGCTGTCCGCTTT", "PBM binding z-score": 0.197}, {"sequence": "TAGCGTAGGTCAGATCGGGCCAGTATACGCTATA", "PBM binding z-score": 0.856}, {"sequence": "TTACCAAGGTGAAGGTCGTTGTTCCCTCTGTAGA", "PBM binding z-score": 1.26}, {"sequence": "CCTTACGGGTCACGAGGTTATACCACGACGAGCG", "PBM binding z-score": 5.37}, {"sequence": "CAAACTAGGTCGAAGGTCAAAGTCGAGCCAACCA", "PBM binding z-score": 4.45}, {"sequence": "CCTAGCTGGCCAATCTGGGTCACTCAAGGCTTGA", "PBM binding z-score": 0.147}, {"sequence": "TCGAGTAGGTTAGGGGCATTCAGAATGGCGTCGA", "PBM binding z-score": 0.508}, {"sequence": "ATCGAAAGGTCGTGAGGGGAGTATACAGAAAGGC", "PBM binding z-score": 3.55}, {"sequence": "CCGACTGGGGCAGAAAGCTTACCATACCATCCGG", "PBM binding z-score": -0.904}, {"sequence": "CGAACTAGGTCATTGACTGGACAGTGAATAGTAA", "PBM binding z-score": 1.68}, {"sequence": "CAAACTAGGTCACCGGAAGGTCAAATTCCGCATG", "PBM binding z-score": 5.9}, {"sequence": "GGAACGAGGGCAAGTGGATAGCAGAGTTTGATGG", "PBM binding z-score": 0.391}, {"sequence": "TCTAGTTGGTCACGGTGGTCACACACGACGGGTA", "PBM binding z-score": 0.961}, {"sequence": "CCGCGGAGGACAGAAGGTCAGAGCTGTCCGCTTT", "PBM binding z-score": 0.646}, {"sequence": "CGAACTAGGTCATCCAGGACAGAGAATACATTGA", "PBM binding z-score": 4.48}, {"sequence": "CCTCGGAGGACAGAACGTCAGAGCTGTCCGCTTT", "PBM binding z-score": -0.754}, {"sequence": "CCTGCTAGGTCATGATCAGCTAATCTACAGTATG", "PBM binding z-score": 1.41}, {"sequence": "ATATGTAGGTTAAGGGTCATTCAGGTTGGTTCGC", "PBM binding z-score": 5.83}, {"sequence": "CAAACTAGGTCAAGGTCAAACTCGGTTTGTGCCA", "PBM binding z-score": 5.49}, {"sequence": "CGTCCAAGGTCAAAGGTGAGTGAAGAGATGACGG", "PBM binding z-score": 4.94}, {"sequence": "GGAACGAGGGCAAAGTTGAAAGCATCTGTCGACG", "PBM binding z-score": 1.76}, {"sequence": "GCTATCAGGCCATTTGGGTCACTCAATGACGGGC", "PBM binding z-score": 1.38}, {"sequence": "CGTCAAAGTTCAAGGTAAGGTAACAGAAAGCAGC", "PBM binding z-score": 3.7}, {"sequence": "CGAACTCGGTCAGAACAGGACAGTGAAGGATGAT", "PBM binding z-score": -0.191}, {"sequence": "GCATGTAGGTAATACAAGGTGAAAGTCCGATTGT", "PBM binding z-score": 0.342}, {"sequence": "ACTACTTGGTCAGCTGAGGTCACACACAATTCGG", "PBM binding z-score": 4.74}, {"sequence": "ATCTCTAGGTCACAAGTTCAGTGAAAGAGAGGAC", "PBM binding z-score": 4.26}, {"sequence": "CCTACTGGGCCAAAGTCATTGATCAGTCAAAGCA", "PBM binding z-score": -0.45}, {"sequence": "GCGACTGGGGCAATGCAGGTTACCATAAGGTTGG", "PBM binding z-score": -0.0726}, {"sequence": "GCTTGTAGATCCAGGTTAAGAAAGACTAAGCTAA", "PBM binding z-score": -0.307}, {"sequence": "TCACGGAGGACACGAAGGTCAGAGCTTTCCAGAG", "PBM binding z-score": 2.33}, {"sequence": "GCGACTGGGGCAAATCAGGTTACCATAAGGTTGG", "PBM binding z-score": 0.324}, {"sequence": "GATACAGGGTCAAGGGCAGAGTACGCGTATTGAT", "PBM binding z-score": 4.62}, {"sequence": "CCTACTGGGCCAAGGTCCTTGATCAGTCAAAGCA", "PBM binding z-score": -0.657}, {"sequence": "GCTAGCAGGCCAGTTGGGTCACTCAATGACGGGC", "PBM binding z-score": -0.00125}, {"sequence": "ATCTCTAGGTCAGACTCAGTTCAGTGAAGAACGC", "PBM binding z-score": 3.36}]}]}
